In general, inhibition refers to the change of the read-out against control, counted positive when it falls.

Our source for the inhibition values is PubChem BioAssay AID1626 (SRMLSC, 2009).

In all, about 220,000 compounds went through this assay and about 2,000 (0.91%) were called active. Inconclusive results (about 2%) are left out. Cut-off read from the data, not from the text of the source: inconclusive = inhibition above about 80% without an active follow-up result; inactive = below that; test concentration not stated here. Not all results are given here. Entries with a potency or affinity are not part of this list.

The nature of the assay: M. tuberculosis H37Rv growth inhibitors, H37Rv strain (AID 1626).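 Note: bacteria incubated seven days before Alamar blue readout; 0% = bacteria only wells and 100% = bacteria with antibiotic wells.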 The settings on record: hits give high values, concentration not given here.
`O=C(CCCSc1nc(-c2ccco2)cc(C(F)(F)F)n1)Nc1ccc2c(c1)OCO2`: the inhibition was 6.6% (inactive).

Consider `Cc1ccccc1Sc1ncnc2onc(C)c12`, for which the inhibition is -3.01% (inactive).

Turning to `Cc1noc2ncnc(Sc3ccccc3Cl)c12`, the inhibition is 8.85% (inactive).

In the case of `CCn1c(SCc2ccc(C(=O)Nc3nccs3)cc2)nnc1-c1ccc(NC(C)=O)cc1`, the inhibition is 0.27% (inactive).

Regarding `CCn1c(SCc2ccc(C(=O)Nc3nccs3)cc2)nnc1-c1ccc(N)cc1`, the inhibition was 2.31% (inactive).

As for `COC(=O)CNC(=O)c1cn(CC(C)C)c(=O)c2cc(OC)c(OC)cc12`, the inhibition is -2.81% (inactive).

`CC1CC(=O)c2cnc(N3CCOCC3)nc2C1` (stereo not given): the inhibition is 5.78% (inactive).

As to `O=C(CSc1nnnn1C1CCCC1)NCc1ccccc1`, the inhibition was -3.18% (inactive).

Consider `N=c1n(CCN2CCCCC2)c2ccccc2n1CC(O)COc1ccccc1` (stereo not given), for which the inhibition is -5.72% (inactive).

For the compound `CCCn1c(=N)n(CC(O)COc2cccc(C)c2)c2ccccc21` (stereo not given), the inhibition was 4.16% (inactive).

`CCCCn1c(=N)n(CC(O)COc2cccc(C)c2)c2ccccc21` (stereo not given): the inhibition was 0.69% (inactive).

As to `COc1ccc(OCC(O)Cn2c(=N)n(CCN3CCOCC3)c3ccccc32)cc1` (stereo not given), the inhibition was 3.12% (inactive).

Turning to `CC(C)N1CCN(Cc2nc3c(s2)CCCC3)CC1CCO` (stereo not given), the inhibition was -2.24% (inactive).

For `COc1cc([C@@H]2c3cc4c(cc3[C@@H](NC3CCN(Cc5ccccc5)CC3)[C@H]3COC(=O)[C@H]23)OCO4)cc(OC)c1O`, the inhibition is 51.2% (inactive).

`CC1=C(C(=O)OCc2ccc(C)cc2)C(c2ccc(O)c([N+](=O)[O-])c2)NC(=O)N1` (stereo not given): the inhibition was -1.03% (inactive).

Take `COc1ccc(S(=O)(=O)N(CC(=O)NCC2CCCO2)c2ccccc2)cc1OC` (stereo not given): the inhibition is -6.11% (inactive).

As to `Cc1cc(-c2ccc(Cl)cc2Cl)c(C#N)c(=O)[nH]1`, the inhibition is -3.23% (inactive).

Turning to `Cc1ncn2cc(-c3ccc(Cl)cc3Cl)[nH]c(=O)c12`, the inhibition was 11.2% (inactive).

Take `O=c1[nH]c(=O)n(-c2ccccc2)c2c1C(C(F)(F)F)(C(F)(F)F)N=C(CCC1CCCCC1)N2`: the inhibition was -0.92% (inactive).

With `Cc1nc(N2CCN(c3ccccn3)CC2)c2c(C)c(C(=O)Nc3ccc(F)cc3F)sc2n1`, the inhibition is 79.3% (inactive).

For `Cc1nc(N2CCCCC2)c2c(C)c(C(=O)Nc3ccccc3C(F)(F)F)sc2n1`, the inhibition was 1.26% (inactive).

Take `Cc1nc(N2CCOCC2)c2c(C)c(C(=O)Nc3ccccc3Cl)sc2n1`: the inhibition is 0.57% (inactive).

On to `Cc1nc(N2CCOCC2)c2c(C)c(C(=O)Nc3ccc(F)cc3F)sc2n1`, for which the inhibition is -1.7% (inactive).

On to `CCN=C1NN=C(c2cc(C)n(Cc3ccco3)c2C)CS1`, for which the inhibition is 8.94% (inactive).

Regarding `CCN(CCCNC(=O)CN(C)S(=O)(=O)c1ccc2c(c1)CCC(=O)N2)c1cccc(C)c1`, the inhibition was -2.39% (inactive).

Turning to `O=C(COC(=O)C1CCN(S(=O)(=O)c2cccs2)CC1)Nc1ccccc1Br`, the inhibition is -7.27% (inactive).

Regarding `O=c1[nH]c2ccccc2n1CCCN1CCCCC1`, the inhibition was -2.47% (inactive).

For `CCCCn1c(=O)[nH]c2ccccc21`, the inhibition is 3.85% (inactive).

As to `O=C(Nc1cccc(Cl)c1)/C(=C\c1cccnc1)NC(=O)c1ccco1`, the inhibition was 2.59% (inactive).

As to `Cc1ccc(OCCNC(=O)c2cccc(Oc3ccc(C(F)(F)F)cc3[N+](=O)[O-])c2)cc1`, the inhibition is 1.39% (inactive).

For the compound `Oc1ccc2ccccc2c1CN1CCCC1`, the inhibition was 12.7% (inactive).

As to `CN1CCN(Cc2c(O)ccc3cc(Br)ccc23)CC1`, the inhibition was 21% (inactive).

For `Cc1ccc2c(c1)C1CN(C)CCC1N2C(=O)c1cn(-c2ccccc2)nc1-c1ccccc1` (stereo not given), the inhibition was 10.5% (inactive).

For `CC(=O)Nc1ccc(C(=O)NCC(=O)OCc2c(F)cccc2Cl)cc1`, the inhibition was -1.08% (inactive).

With `O=C(CNC(=O)c1ccc(-c2ccccc2)cc1)OCc1c(Cl)cccc1Cl`, the inhibition is -1.9% (inactive).

As for `COc1ccc(N(C(=O)c2ccco2)C(C(=O)NC2CCCC2)c2ccc(N(C)C)cc2)cc1` (stereo not given), the inhibition is -10.8% (inactive).

Regarding `COc1ccc(NC(=O)N/C=C/c2ccccc2)cc1`, the inhibition is -0.86% (inactive).

`COc1cc(C(C[N+](=O)[O-])c2c(N)n(C)c(=O)n(C)c2=O)ccc1O` (stereo not given): the inhibition was 1.8% (inactive).

In the case of `COc1ccccc1C(C[N+](=O)[O-])c1c(N)n(C)c(=O)n(C)c1=O` (stereo not given), the inhibition is 40.8% (inactive).

As to `CCCOc1cccc(C2C(C(=O)c3ccco3)=C(O)C(=O)N2CCN(CC)CC)c1` (stereo not given), the inhibition is -7.15% (inactive).

For `CC(C(=O)N1CCCC1)N1CCN(c2ccccc2O)CC1` (stereo not given), the inhibition is -5.08% (inactive).

With `C/C(O)=C(\N=Nc1cc(C)ccc1O)C(N)=O`, the inhibition is 0.25% (inactive).

`Cc1ccc(Cn2ccc(NC(=O)c3cc(C4CC4)on3)n2)cc1`: the inhibition is -5.45% (inactive).

In the case of `COc1ccc(Cn2c(C(C)C)nc3sc4ccccc4c(=O)c3c2=O)cc1`, the inhibition was 17.7% (inactive).

Turning to `CCc1nc2sc3ccccc3c(=O)c2c(=O)n1CCOC`, the inhibition was -3.87% (inactive).

As for `O=C(COc1ccccc1Br)Nc1ccccc1C(F)(F)F`, the inhibition is 1.69% (inactive).

Consider `O=c1c2[nH]c3ccccc3c2ncn1CCC1=CCCCC1`, for which the inhibition is -3.83% (inactive).

For `COc1ccc2[nH]c3c(NCCC4=CCCCC4)ncnc3c2c1`, the inhibition is 50.8% (inactive).

For the compound `CCNC(=S)NNC(=S)NCc1ccccc1`, the inhibition is -6.54% (inactive).

In the case of `CCOC(=O)c1ccc(NC(C)=O)c([N+](=O)[O-])c1`, the inhibition was -0.43% (inactive).

As for `CCCNc1ccc(C(=O)OCC)cc1[N+](=O)[O-]`, the inhibition is -2.78% (inactive).

Consider `COc1cc(S(N)(=O)=O)c(OC)cc1N`, for which the inhibition was -5.42% (inactive).

On to `COC(=O)CCn1nc(-c2ccc(Cl)cc2)c2ccccc2c1=O`, for which the inhibition is 0.44% (inactive).

`CCCNC(=O)C1CCN(S(=O)(=O)c2cccc3nonc23)CC1`: the inhibition is 3.34% (inactive).

With `O=C(NCc1cccs1)C(=O)NCC(c1ccco1)N1CCN(c2ccccc2F)CC1` (stereo not given), the inhibition is 4.89% (inactive).

`C[C@@H](C(=O)Nc1nc(-c2ccccn2)cs1)N1C(=O)C2CCCCC2C1=O` (stereo not given in full): the inhibition is 1.46% (inactive).

In the case of `O=C(/C=C/c1ccco1)Nc1nc(-c2ccccc2)cs1`, the inhibition was 9.68% (inactive).

Take `Cc1csc(NC(=O)C2CCCC2)n1`: the inhibition was -11.7% (inactive).

Consider `O=C(/C=C\c1ccco1)Nc1nc(-c2ccccc2)cs1`, for which the inhibition is 9.29% (inactive).

As to `Cc1ccnc2nc(C(=O)Nc3nc(-c4ccccn4)cs3)nn12`, the inhibition was -1.5% (inactive).

Turning to `CC(=O)Nc1ccc(C(=O)Nc2nc(-c3ccccn3)cs2)cc1`, the inhibition was 0.25% (inactive).

Consider `CC1CC1C(=O)Nc1nc(-c2ccccc2)cs1` (stereo not given), for which the inhibition was -12.6% (inactive).

`CC1CC1C(=O)Nc1nc(-c2ccc(Cl)s2)cs1` (stereo not given): the inhibition was 9.3% (inactive).

In the case of `O=C(NCc1ccc(F)cc1)C1CCCN(S(=O)(=O)c2cccc3nsnc23)C1` (stereo not given), the inhibition is -3.19% (inactive).

On to `NC1=NC(=O)C(Cc2cc(Cl)ccc2Cl)S1` (stereo not given), for which the inhibition is -5.29% (inactive).

On to `CCOC(=O)C1(C)NC(c2ccc(OC)c(OC)c2)C2C(=O)N(CC)C(=O)C21` (stereo not given), for which the inhibition is -0.15% (inactive).

Turning to `O=C(O)c1ccc(S(=O)(=O)c2ccc(Sc3ccc(C(=O)O)c(C(=O)O)c3)cc2)cc1`, the inhibition is -20.9% (inactive).

Turning to `CCOC(=O)COc1ccc(S(=O)(=O)NCc2ccco2)cc1`, the inhibition was 10.1% (inactive).

For `Cc1cc(C(=O)N2CCOCC2)c(C)o1`, the inhibition is -4.61% (inactive).

For `COCCOc1ccc(C(F)(F)F)cc1NC(=O)c1ccc(C)cc1`, the inhibition is 2.93% (inactive).

Take `CCN1C(=O)CC(c2ccco2)Sc2ccccc21` (stereo not given): the inhibition was 4.45% (inactive).

With `O=P(O)(O)C12CC3CC(CC(C3)C1)C2`, the inhibition was 1.57% (inactive).

Turning to `O=C(/C=C/c1cccc([N+](=O)[O-])c1)NCCSCc1ccc(Cl)cc1`, the inhibition was 11.2% (inactive).

Take `CC(C)(C)c1cc(C(=O)NCC(=O)OCC(=O)c2cccc([N+](=O)[O-])c2)cc(C(C)(C)C)c1`: the inhibition was -4.29% (inactive).

For `Cc1cccc([N+](=O)[O-])c1NC(=O)CN(Cc1ccccc1)Cc1ccccc1`, the inhibition was -0.69% (inactive).

`CN(CCc1ccccn1)c1ncnc2[nH]ncc12`: the inhibition was 2.15% (inactive).

For the compound `COc1cccc2sc(NN)nc12`, the inhibition was 7.32% (inactive).

Regarding `O=C(Nc1nc(-c2cc(Cl)sc2Cl)cs1)c1ccc(Br)s1`, the inhibition is 1.52% (inactive).

As to `CC(=O)Nc1ccc(-c2csc(NC(=O)C3CC(=O)N(c4ccc5c(c4)OCCO5)C3)n2)cc1` (stereo not given), the inhibition was -1.99% (inactive).

For the compound `O=C(NCc1ccccn1)c1ccc(Br)s1`, the inhibition is -0.44% (inactive).

For `COc1cccc2sc(Nc3nc(-c4ccncc4)cs3)nc12`, the inhibition is 1.36% (inactive).

For the compound `O=C(Nc1nccs1)c1cc(Cl)ccc1[N+](=O)[O-]`, the inhibition was 3.23% (inactive).

Take `Cc1csc(NC(=O)c2ccc(Cl)cc2[N+](=O)[O-])n1`: the inhibition was -4.05% (inactive).

For `COc1ccc(-c2csc(NC(=O)C3CC(=O)N(c4ccc5c(c4)OCCO5)C3)n2)cc1` (stereo not given), the inhibition is 28% (inactive).

For the compound `Cc1ccc(C(=O)Nc2nc(-c3cc(Cl)sc3Cl)cs2)cc1`, the inhibition is 3.4% (inactive).

For `COc1ccccc1C(=O)Nc1c(C)cc(Br)cc1C`, the inhibition was 21.1% (inactive).

As for `CCCN1C(=O)C(O)(CC(=O)c2cccc(OC)c2)c2ccccc21` (stereo not given), the inhibition was -1.3% (inactive).

Consider `O=C(O)c1ccc(N2C(=O)CC(SC(=NCc3ccc4c(c3)OCO4)Nc3ccccc3)C2=O)cc1` (stereo not given), for which the inhibition is 1.43% (inactive).

For the compound `CCc1ccc(NC(=O)c2cnn(-c3ccccc3)c2C)cc1`, the inhibition is 1.29% (inactive).

With `COc1ccc(-n2c(Cc3cccs3)nnc2SCC(=O)Nc2ccc3c(c2)OCCO3)cc1`, the inhibition is -1.02% (inactive).

As for `COc1ccc(-c2cc(C(=O)NC3CCCC3)no2)cc1OC`, the inhibition is 9.4% (inactive).

Regarding `O=[N+]([O-])c1cccc(-c2nnc(CNC3CC3)o2)c1`, the inhibition is 1.99% (inactive).

As to `CC(C)c1ccc(OCC(=O)N2CCCCCC2)c(Br)c1`, the inhibition is 4.07% (inactive).

For the compound `Cc1ccc(NC(=O)C2CC(=O)Nc3nncn32)cc1` (stereo not given), the inhibition was -5.26% (inactive).

As for `Cc1c(Cl)cccc1S(=O)(=O)Nc1ccnn1C`, the inhibition was -14.5% (inactive).
